Test systems include HCT-15 colon; HT29 colon; SNB-75 CNS; SNB-19 CNS; U251 CNS; PC-3 prostate; SK-MEL-5 melanoma; UACC-62 melanoma; LOX IMVI melanoma; SK-MEL-28 melanoma; SK-MEL-2 melanoma; EKVX NSCLC; SN12C renal; UO-31 renal; TK-10 renal; ACHN renal; CAKI-1 renal; A498 renal; MOLT-4 leukemia; CCRF-CEM leukemia.
Test in all cases: NCI-60 one-dose screen, 48 h (100 = growth as untreated, 0 = no growth, -100 = all killed)
What all share (conditions): 10 µM unless noted

Here are results for 8 molecules from PubChem BioAssay (NCI).

About 83,000 compounds went through this panel and 20% of them were active in at least one assay; those are over-represented in the sample as a whole.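 Plates (96-well) were seeded with cells, treated with compound at one concentration, and incubated for 48 hours before percent growth was determined.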 A number with no mark means an inactive call. The source made the active and inactive calls. How the source made its calls: active means growth percent below 10; inactive means the rest.

`CCN1C(=O)N(CC)C2Nn3c(s/c(=C4\C(=O)N(C5CCCC5)c5ccccc54)c3=O)=NC21` (centres undefined): the growth with HCT-15 colon is 51.2%; in the assay with HT29 colon, 21.3%; in the assay with SNB-75 CNS, 8.34% (active); with SNB-19 CNS it was 79.2%; in the assay with U251 CNS, 58.9%; in the assay on PC-3 prostate, 46.5%. Besides, the growth is 34.8% with SK-MEL-5 melanoma; 61.9% in the assay on UACC-62 melanoma; 64.5% in the assay with LOX IMVI melanoma; 73.4% in the assay on SK-MEL-28 melanoma; 75.9% in the assay with SK-MEL-2 melanoma; 59.7% with EKVX NSCLC. For the same molecule, the growth in the assay with SN12C renal was 70.6%; in the assay on UO-31 renal, 51.7%; in the assay on TK-10 renal it was 88.1%; with ACHN renal, 59.2%; with CAKI-1 renal, 32.6%; in the assay with A498 renal it was 30.8%. Moreover, the growth with MOLT-4 leukemia was 84.4%.

Consider `COc1cccc2cc(-c3cc4ccccc4[nH]3)/c(=N/C(=S)Nc3ccccc3)oc12`, for which the growth in the assay with HCT-15 colon was 89.2%; in the assay on HT29 colon, 81.8%; in the assay with SNB-75 CNS, -45.3% (active); in the assay on SNB-19 CNS, 66.1%; in the assay with U251 CNS it was 77%; with PC-3 prostate, 68.8%. Also, the growth was 76.1% with SK-MEL-5 melanoma; 76% with UACC-62 melanoma; 80% in the assay with LOX IMVI melanoma; 80.1% in the assay on SK-MEL-28 melanoma; 91.5% in the assay with SK-MEL-2 melanoma; 87.3% in the assay on EKVX NSCLC. Moreover, the growth with SN12C renal is 80.6%; with UO-31 renal, 81.5%; in the assay on TK-10 renal it was 102%; in the assay with ACHN renal it was 41.2%; in the assay on CAKI-1 renal it was 41%; in the assay on A498 renal, 92.4%. Further, in the assay with MOLT-4 leukemia, the growth is 105%.

Turning to `Clc1nc(Cl)c2ncn(C/C=C/Cn3cnc4c(Cl)nc(Cl)nc43)c2n1`, the growth was 50.1% in the assay on HCT-15 colon; 48% in the assay on HT29 colon; 65% with SNB-75 CNS; 74.5% with SNB-19 CNS; 57.4% in the assay on U251 CNS; 66.6% in the assay with PC-3 prostate. Also, the growth in the assay on SK-MEL-5 melanoma is 68.7%; in the assay with UACC-62 melanoma, 79.1%; in the assay on LOX IMVI melanoma, 38.8%; in the assay with SK-MEL-28 melanoma it was 98.8%; in the assay with SK-MEL-2 melanoma it was 96.5%; in the assay on EKVX NSCLC it was 86.6%. Besides, the growth with SN12C renal was 96.5%; with UO-31 renal, 5.99% (active); in the assay on TK-10 renal it was 79.9%; with ACHN renal, 90%; in the assay with CAKI-1 renal it was -60% (active); in the assay on A498 renal, 90.2%. The growth in the assay on MOLT-4 leukemia was 80.8%.

Consider `COc1cccc2nc(Nc3ccc(NC(=O)c4ccc5ncccc5c4)cc3)ccc12`, for which the growth in the assay with HCT-15 colon was 51.5%; with HT29 colon, 63.3%; in the assay on SNB-75 CNS it was 80.8%; in the assay on SNB-19 CNS it was 90.3%; with U251 CNS, 61.8%; in the assay with PC-3 prostate, 52.3%. For the same molecule, the growth with SK-MEL-5 melanoma was 80.7%; in the assay on UACC-62 melanoma, 97.4%; in the assay with LOX IMVI melanoma, 84.6%; with SK-MEL-28 melanoma, 73.8%; with SK-MEL-2 melanoma it was 115%; in the assay with EKVX NSCLC, 87.5%. In addition, the growth in the assay on SN12C renal was 97.8%; in the assay on UO-31 renal, 82.4%; with TK-10 renal it was 108%; in the assay with ACHN renal, 92.8%; in the assay with CAKI-1 renal, 70.2%; in the assay with A498 renal, 83.4%. In addition, the growth in the assay on MOLT-4 leukemia was 67.1%.

As for `CCCCCCCC/C=C\CCCCCCCCOc1ccccc1CCOP(=O)(O)OCC[N+](C)(C)C`, the growth is 46.7% in the assay on HCT-15 colon; 10.9% with HT29 colon; 55.4% in the assay with SNB-75 CNS; 20.1% in the assay with SNB-19 CNS; 13.3% in the assay with U251 CNS; 0.679% (active) in the assay with PC-3 prostate. For the same molecule, the growth with SK-MEL-5 melanoma is 69.5%; in the assay on UACC-62 melanoma it was 54.2%; in the assay on LOX IMVI melanoma, 60.6%; in the assay with SK-MEL-28 melanoma it was 89.1%; in the assay on SK-MEL-2 melanoma it was 84.6%; with EKVX NSCLC it was 91.7%. The growth was 70.1% with SN12C renal; 65% with UO-31 renal; 1.11% (active) in the assay with TK-10 renal; 80.6% with ACHN renal; 26.9% with CAKI-1 renal; 82.7% with A498 renal. The growth in the assay with MOLT-4 leukemia is 11.5%.

As to `Cc1cc(C(=O)CSc2nc3ccccc3c(=O)[nH]2)c(C)n1C`, the growth is 104% in the assay with HCT-15 colon; 96.6% with HT29 colon; 118% in the assay with SNB-75 CNS; 95.5% with SNB-19 CNS; 96.2% with U251 CNS; 83.9% in the assay with PC-3 prostate. In addition, the growth in the assay on SK-MEL-5 melanoma is 98.4%; in the assay on UACC-62 melanoma it was 90.5%; in the assay with LOX IMVI melanoma, 94.7%; with SK-MEL-28 melanoma, 121%; in the assay with SK-MEL-2 melanoma it was 87.9%; in the assay with EKVX NSCLC, 94.9%. Moreover, the growth is 95.4% with SN12C renal; 38.9% with UO-31 renal; 93.1% in the assay with TK-10 renal; 107% in the assay on ACHN renal; 95.9% with CAKI-1 renal; 74.6% in the assay with A498 renal. Moreover, the growth in the assay with CCRF-CEM leukemia is 87.2%; in the assay with MOLT-4 leukemia, 118%.

In the case of `O=S(=O)(NCCNc1cc(-c2cn(-c3ccccc3)nc2-c2ccccc2)ccn1)c1cccc2ccccc12`, the growth in the assay on HCT-15 colon is 43.4%; in the assay on HT29 colon it was 23.6%; in the assay on SNB-75 CNS it was 59%; with SNB-19 CNS, 67%; with U251 CNS, 53.3%; in the assay with PC-3 prostate, 15.3%. Also, the growth is 26.5% with SK-MEL-5 melanoma; 56.5% in the assay with UACC-62 melanoma; 45.8% with LOX IMVI melanoma; 62.9% in the assay on SK-MEL-28 melanoma; 89.5% in the assay on SK-MEL-2 melanoma; 36.5% with EKVX NSCLC. The growth in the assay with SN12C renal is 58.9%; with UO-31 renal, 22.3%; in the assay on TK-10 renal, 66.8%; with ACHN renal, 51.7%; with CAKI-1 renal it was 49.8%; with A498 renal, 72.5%. The growth was 83.5% with CCRF-CEM leukemia and 28.4% with MOLT-4 leukemia.

Turning to `CCCCCCCCCN1C(=O)/C(=c2\sc3n(c2=O)C2C(NN=3)N(CC)C(=O)N2CC)c2ccccc21` (centres undefined), the growth in the assay with HCT-15 colon is 73%; in the assay on HT29 colon, 7.96% (active); in the assay with SNB-75 CNS it was -14.4% (active); in the assay with SNB-19 CNS it was 39.7%; in the assay with U251 CNS, 25.1%; in the assay with PC-3 prostate it was 34.3%. The growth in the assay with SK-MEL-5 melanoma is 72.9%; in the assay on UACC-62 melanoma, 23.7%; in the assay on LOX IMVI melanoma it was 19.4%; in the assay with SK-MEL-28 melanoma it was 41.3%; with SK-MEL-2 melanoma it was 76.2%; in the assay with EKVX NSCLC, 69.1%. For the same molecule, the growth is 66.3% with SN12C renal; 53.4% in the assay on UO-31 renal; 71.1% in the assay on TK-10 renal; 59% with ACHN renal; 34.8% in the assay on CAKI-1 renal; 18.8% in the assay on A498 renal. The growth in the assay with MOLT-4 leukemia was 99.7%.
